From PubChem
ELG1 repair inh: blocks ELG1-dependent DNA repair in HEK293T cells; HEK293T ELG1-luciferase reporter, luminescence, 16 h; DNA damage induced by 5-fluorouridine; Potency, µM (doses to about 46.1 µM), inactives show top-dose activity change, negative = inhibition, most hits filed as inhibitors; hit rate 2.3% among 330,000; also: % is scaled to controls: 0 for no effect and ±100 for the full control effect; nearly all actives have a fitted effect of over 55% in size
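Step one: seed 2,000 cells per well. Step two: pin-transfer compound or DMSO alongside 5-fluorouridine. Step three: incubate 16 hr, 37 °C, 5% CO2. Step four: add ONE-Glo, wait 30 min, read luminescence.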
Rab9 promoter act: Rab9 promoter activation; Huh7 Rab9 promoter-luciferase reporter, luminescence, 24 h; Potency, µM (top dose mostly 9.22 µM), for inactives: at the top dose activation, negative = inhibition, usual class: activators; hit rate 2.8% among 320,000; also: % of control where 0% means no effect; nearly all actives have a fitted effect of over 60% in size
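Promoter activation is measured as luciferase luminescence in Huh7 cells stably transfected with a Rab9 promoter–luciferase construct, following 24 h compound exposure at 37 °C and 10 min reagent incubation at ambient temperature.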
ELG1 genotox: genotoxicity induction in ELG1-luciferase HEK293T cells; AID 504466; HEK293T ELG1-luciferase reporter, luminescence, 16 h; hit rate 1.3% among 330,000; Potency, µM (top dose mostly 46 µM), for the others: at the highest dose activity change, positive = activation, hits mostly activators; also: % of control where 0% means no effect; nearly all actives have a fitted effect of over 60% in size
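16 hr compound incubation (37 °C, 5% CO2) of HEK293T cells carrying luciferase-tagged ELG1; luciferase then measured by ONE-Glo luminescence after 30 min at RT.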
FLuc counter: counter-screen for miR-21 project: firefly luciferase inhibitors or activators; hit rate 6.9% among 360,000; Potency, µM (titrated, usually from 57.5 µM), for the others: at the top dose activity change, negative = inhibition, hits mostly inhibitors; purified FLuc, Km substrates, luminescence inhibition; P08659;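 also: plate controls were vehicle for no effect and reference inhibitor for full effect; nearly all actives have a fitted effect of over 55% in size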
Target sequence (P08659 whole entry, looked up): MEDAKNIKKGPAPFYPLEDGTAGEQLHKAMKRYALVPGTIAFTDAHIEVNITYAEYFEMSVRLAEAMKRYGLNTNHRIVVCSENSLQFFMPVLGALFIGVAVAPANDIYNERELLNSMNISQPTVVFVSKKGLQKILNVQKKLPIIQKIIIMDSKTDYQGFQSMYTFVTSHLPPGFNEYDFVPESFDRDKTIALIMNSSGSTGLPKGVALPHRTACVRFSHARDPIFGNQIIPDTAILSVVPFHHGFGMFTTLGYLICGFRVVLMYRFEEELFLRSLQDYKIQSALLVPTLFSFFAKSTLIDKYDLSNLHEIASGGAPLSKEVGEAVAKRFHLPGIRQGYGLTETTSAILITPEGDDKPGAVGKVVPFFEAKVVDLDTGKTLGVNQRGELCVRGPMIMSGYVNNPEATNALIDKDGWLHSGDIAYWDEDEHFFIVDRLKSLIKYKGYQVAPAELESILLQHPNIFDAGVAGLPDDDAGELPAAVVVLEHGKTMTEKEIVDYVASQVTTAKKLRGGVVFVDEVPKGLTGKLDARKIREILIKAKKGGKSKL
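Purified P. pyralis luciferase, 10 nM final, with Km-level 10 uM D-luciferin and 10 uM ATP in 50 mM Tris acetate pH 7.5, 10 mM Mg acetate, 0.01% Tween-20, 0.05% BSA; 6-point qHTS titration about 60 µM downward; luminescence read.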
NPC1 promoter act: activators of NPC1 promoter; Huh7 NPC1 promoter luciferase reporter, 24 h; hit rate 2.4% among 320,000; Potency, µM (highest dose often 9.22 µM), without a hit: at the top dose activation, most hits filed as activators; also: % of control where 0% means no effect; nearly all actives have a fitted effect of over 60% in size
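Huh7 reporter cells (NPC1 promoter driving luciferase) are dosed with compound for 24 h at 37 °C, 5% CO2; luciferase detection reagent is then added and luminescence measured after 10 min at ambient temperature.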
SMN2 splice enh: SMN2 splice variant enhancement; HEK293 SMN2-luciferase splicing reporter, luminescence, 30-36 h; Potency, µM (top dose mostly 46.1 µM), without a hit: at the highest dose activity change, positive = activation, usual class: activators; hit rate 2.8% among 210,000; AID 1458; also: % of control where 0% means no effect; nearly all actives have a fitted effect of over 55% in size
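qHTS luciferase splicing reporter: luminescence rises when SMN2 exon 7 is included in transfected HEK293 cells. Compound exposure lasted 30-36 h at 37C, with 4.5 mM final sodium butyrate as control, followed by a ONE-Glo read.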
Numbers without * were called inactive; ? = inconclusive; · = no result given; [ ] = dose if it differs, or a comment. In the library only some 9.3% were active in any assay of this set; here they are far more common. Calls follow the shape of the dose curve; as a rule, active = well fitted curve in the direction sought with a large enough effect; inconclusive = small, poorly fitted or top-dose-only effect, or another doubt; inactive = no such curve, though single readings can be large; an effect the other way counts as inactive or inconclusive. Potency is read from the fitted curve at half-maximal effect.

SMILES | ELG1 repair inh | Rab9 promoter act | ELG1 genotox | FLuc counter | NPC1 promoter act | SMN2 splice enh
CC(C)C(=O)Nc1ccc(NC(=O)c2ccccc2Cl)nc1 | ? | 3.2µM* | 16µM* | 21µM* | ? | ·
Cc1ccc(OCc2ccc(-c3ccccc3)cc2)c([N+](=O)[O-])n1 | 10% | 21% | 27% | ? | 18% | ·
CCOc1ccc(-c2cc(CCCC(=O)NCCc3ccc(OCC)c(OCC)c3)no2)cc1 | · | · | · | 9.5µM* | · | 20%
COc1ccc(/C(O)=C(\C#N)c2nc3ccccc3n2C)cc1OC | 3% | 0% | 3% | -17% | 0% | -15%
COc1cc2[nH]c(C(=O)N3CCc4ccccc43)cc2c(OC)c1OC | ? | ? | ? | 17µM* | 24% | ·
Cc1cc(OCC(=O)N(Cc2ccc(N(C)C)cc2)Cc2ccco2)cc(C)c1Cl | · | · | · | 3% | · | -27%
CC(C)Sc1nc2sc(-c3ccccc3)cc2c(=O)n1N | 18% | 7% | 2% | -8% | 10% | 2%
Cc1cccc(C(=O)NC2CC3CCCC(C2)N3S(=O)(=O)c2ccccc2)c1 (configuration not stated) | 23µM* | 2% | -25% | 4% | 2% | -39%
COc1ccc(-c2cc(-c3ccccc3)c(C#N)c(S(C)(=O)=O)n2)cc1 | ? | -18% | ? | 1% | -1% | -25%
OCC1O[C@H]([S-])[C@H](O)[C@@H](O)[C@@H]1O.[Au+] (some centres not stated) | · | -6%[46.1 µM] | · | · | 4%[46.1 µM] | ·
COc1ccc(C2CC(=O)c3sc(NC(C)=O)nc3C2)cc1 (configuration not stated) | ? | 24% | ? | 27µM* | 26% | -13%
COc1ccc(NC(=O)/C(C#N)=C/c2ncc([N+](=O)[O-])n2C)c(OC)c1 | -12% | 1% | -1% | 2% | -2% | ·
CCN=c1scc(C)n1/N=C/c1ccsc1 | ? | 3.2µM* | ? | 17µM* | 3.2µM* | ?
CCCC(=O)Nc1cccc(-c2nc3cc(C)c(C)cc3o2)c1 | ? | 4µM* | ? | 0.6µM* | 2.2µM* | ?
COc1cccc(OC)c1C(=O)NNC(=O)c1cccc(COc2ccc3c(c2)CCC3)c1 | ? | 0.56µM* | 0.37µM* | 4.8µM* | 0.45µM* | 1.4µM*
Cc1cc(S(=O)(=O)Nc2cccc(-c3ccc(N4CCOCC4)nn3)c2)c(C)cc1Cl | · | · | · | 12µM* | · | ·
COc1ccc2c(C#N)c3ccccn3c2c1 | ? | -9% | -14% | -10% | -1% | -11%
Nc1nc(-c2ccccc2)c(N=Nc2cccc3ccccc23)s1 | 14% | -3% | 0% | 27µM* | 1% | -28%
O=C(N/N=C/c1ccccn1)c1cc(-c2ccccc2Cl)n[nH]1 | 3% | -2% | 8% | 24µM* | 3% | -13%
O=C(Nc1cccc(NC(=O)c2cccs2)c1)c1ccc2c(c1)OCO2 | ? | 7% | -2% | 15µM* | 10% | 28%
CC12COC3(C(=O)Nc4ccccc4)CC1CCC32C (configuration not stated) | -3% | 0% | 0% | -2% | -6% | ·
CCn1cc2nc(SCC(=O)Nc3ccc(OC)c(OC)c3)n(Cc3ccc(Cl)cc3)c(=O)c2n1 | · | · | · | ? | · | 2%
O=C(O)c1cc(N/N=C/c2ccc(N3CCOCC3)s2)ccc1Cl | ? | 3.2µM* | ? | 7.6µM* | ? | ?
CCN(c1ccccc1)S(=O)(=O)c1nnc(NC(=O)C(C)C)s1 | 9% | -7% | 11% | 0% | 1% | ·
CC(=O)c1cccc(NC(=S)NC(=O)c2ccc(C)cc2Cl)c1 | ? | ? | 12% | 15µM* | 24% | ?
CCOCCCNC(=O)c1ccc2c(c1)OCO2 | ? | ? | 10% | ? | 18% | 14µM*
Cc1[nH]c2ccccc2c1C(=O)C(=O)Nc1ccc2c(c1)OCO2 | ? | ? | 17% | 17µM* | ? | ·
Nc1nc(SCC(=O)Nc2ccccc2)[nH]c(=O)c1-c1ccccc1 | -5% | 7% | -4% | -2% | -1% | -5%
